In PubChem BioAssay (NCATS):
Records with an inconclusive call do not appear. A call without a number means that no potency is given here. Calls of active or inactive are those of the source. Calls come from the whole dose curve; as a rule, active = well fitted inhibition curve with a large enough effect; inconclusive = small, poorly fitted or top-dose-only effect; inactive = flat fitted curve, though single readings scatter.

Test: P-glycoprotein substrates identified in KB-8-5-11 adenocarcinoma cell line, qHTS therapeutic library screen (AID 1346987); note: nearly all actives have a fitted effect of over 65% in size
Conditions: KB-8-5-11 (P-gp overexpressing) viability, CellTiter-Glo, 72 h; series mostly up to 44.5 µM
Method in brief: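 Compounds are pinned in dose-response onto KB-8-5-11 cells (500 cells/well, colchicine-free medium) and left 72 h at 37 degree C. CellTiter-Glo luminescence then yields AC50 values.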
Potency is the fitted concentration of half-maximal effect.

| SMILES | Potency | activity change, negative = cytotoxicity | outcome |
| --- | --- | --- | --- |
| CC1[C@@H](O)[C@@H](O)C2[C@]3(C)C(C[C@H]4OC(=O)[C@H](O)[C@]1(O)[C@@]24C)C(C)(O)C[C@H](O)[C@H]3O (stereo partly drawn) | inactive |  |  |
| CC(=O)OC[C@@]12[C@H](O)C[C@]3(C)C(=CCC4[C@@]5(C)CC[C@H](O[C@@H]6O[C@H](C(=O)O)[C@@H](O[C@@H]7O[C@H](CO)[C@@H](O)[C@H](O)[C@H]7O)[C@H](O)[C@H]6O[C@@H]6O[C@H](CO)[C@@H](O)[C@H](O)[C@H]6O)[C@](C)(CO)C5CC[C@]43C)[C@@H]1CC(C)(C)[C@@H](OC(C)=O)[C@@H]2O (stereo partly drawn) |  | 4.33% [at 9.29 µM] (inactive) |  |
| Cn1c(=O)cc(N2CCCC(N)C2)n(Cc2ccccc2C#N)c1=O (stereo not drawn) | inactive |  |  |
| CC(C)CC1(C(=O)OCc2ccc(O[C@@H]3O[C@H](CO)[C@@H](O)[C@H](O)[C@H]3O)cc2)CC(=O)OC(C(=O)O)CC(=O)OCC2OC(O1)C(OC(=O)/C=C/c1ccc(O)cc1)C(O)C2O (stereo partly drawn) |  |  | inactive [at 9.29 µM] |
| CC1CCC(=O)CC(O)C(O)CC(=O)O1 (stereo not drawn) | inactive |  |  |
| N[C@H](C(=O)O)[C@@H]1CC(Cl)=NO1 | 4.11 µM (active) |  |  |
| COc1cc(C[C@H]2COC(=O)[C@@H]2Cc2ccc(O)c(OC)c2)ccc1O | inactive |  |  |
| COC(=O)C1=CO[C@@H](O[C@@H]2O[C@H](CO)[C@@H](O)[C@H](O)[C@H]2O)[C@@H]2[C@@H](C(=O)OC)[C@@H](O)C(O)[C@H]12 (stereo partly drawn) | inactive |  |  |
| O=C(O)C[C@H]1CCC(=O)[C@@H]1C/C=C\CCOC1OC(CO)C(O)C(O)C1O (stereo partly drawn) | inactive |  |  |
| CC(C)(O)CNc1nc(Nc2ccnc(C(F)(F)F)c2)nc(-c2cccc(C(F)(F)F)n2)n1 | inactive |  |  |
| CCC(C)(O)C(O)C(=O)OCc1ccc(O[C@@H]2O[C@H](CO)[C@@H](O)[C@H](O)[C@H]2O)c(OC)c1 (stereo partly drawn) | inactive |  |  |
| C=C1CC[C@@H]2[C@](C)(CO)[C@H](O)CC[C@@]2(C)[C@@H]1C/C=C1/C(=O)OC[C@H]1O | inactive |  |  |
| CC1CCC2(C)C(CC(O)C(O)C23CO3)C1(C)CCC1=CC(O)OC1=O (stereo not drawn) | inactive |  |  |
| CCOC(=O)[C@H](CCc1ccccc1)N[C@@H](C)C(=O)N1C2CCCCC2C[C@H]1C(=O)O (stereo partly drawn) | inactive |  |  |
| CC1OC(OC2C(C)OC(OC3C(OC(=O)/C=C/c4ccc(O)cc4)C(CO)OC(OC4(COC(=O)/C=C/c5ccc(O)cc5)OC(CO)C(O)C4O)C3OC3OCC(O)(CO)C3O)C(O)C2O)C(O)C(O)C1O (stereo not drawn) |  | 9.5% [at 9.29 µM] (inactive) |  |
| C=CC1(C)C=C2C(O)CC3C(C)(C(=O)O)CCCC3(C)C2CC1 (stereo not drawn) | inactive |  |  |
| C=C1CCC2(OC1)OC1CC3C4CC=C5CC(O)CC(O[C@@H]6OC[C@@H](O)[C@H](O)[C@H]6O)C5(C)C4CCC3(C)C1(O)C2C (stereo partly drawn) | inactive |  |  |
| CCC[C@@H]1C[C@@H](C(=O)N[C@@H]([C@H]2O[C@H](SC)[C@H](OP(=O)(O)O)[C@@H](O)[C@H]2O)[C@H](C)Cl)N(C)C1 | inactive |  |  |
| CN(C)C/C=C/C(=O)Nc1ccc(C(=O)Nc2cccc(Nc3ncc(Cl)c(-c4c[nH]c5ccccc45)n3)c2)cc1 | 5.17 µM (active) |  |  |
| COc1ccc(C2=CC(=O)OC2Cc2ccc(O)cc2)c(O)c1 (stereo not drawn) | inactive |  |  |
| CC(C)C(=O)c1cn(CC(=O)COc2ccc(Oc3ccccc3)cc2)c2ccc(C(=O)O)cc12 | inactive |  |  |
| C[C@@H]1CC[C@]2(C)C3(C)CC[C@@]2(OC3=O)[C@@]12C[C@H](c1ccoc1)OC2=O | inactive |  |  |
| C=C1CCC2[C@@](C)(C=O)CCC[C@]2(C)[C@H]1CC/C(C)=C/CO (stereo partly drawn) | inactive |  |  |
| C=C1C2(CCC(=O)OC2(C)C)CC(OC(=O)/C(C)=C/C)C2(C)C13OC14C(=O)OC(C)(C(=O)C12C(=O)OC4C)C3OC(C)=O (stereo not drawn) | inactive |  |  |
| COc1ccc(/C=C/C(=O)O[C@@H]2[C@@H](OC(C)=O)[C@@H](OC(C)=O)[C@H](O[C@H]3[C@@H]4C=CO[C@@H](O[C@@H]5O[C@H](CO)[C@@H](O)[C@H](O)[C@H]5O)[C@@H]4[C@@]4(CO)O[C@@H]34)O[C@H]2C)cc1O | inactive |  |  |
| CCc1cc2c(=O)c(-c3nc4ccccc4s3)coc2c(CN2CCCCC2)c1O | inactive |  |  |
| CC(C)C1=CC2=CCC3[C@](C)(CCC[C@@]3(C)C(=O)O)C2CC1=O (stereo partly drawn) | inactive |  |  |
| COC(=O)[C@@]1(C)CC[C@]2(C(=O)O[C@@H]3O[C@H](CO)[C@@H](O)[C@H](O)[C@H]3O)CC[C@]3(C)C(=CCC4[C@@]5(C)CC[C@H](O[C@@H]6O[C@H](C(=O)O)[C@@H](O)[C@H](O)[C@H]6O)C(C)(C)C5CC[C@]43C)[C@@H]2C1 (stereo partly drawn) |  | -9.96% [at 9.29 µM] (inactive) |  |
